# Bioassay records as filed in PubChem.
# SW480 rereplic – A quantitative high throughput screen for small molecules that induce DNA re-replication in SW480 colon adenocarcinoma cells; SW480 DNA re-replication, Hoechst DNA content imaging, 48 h; Potency, µM (doses to about 46.1 µM), for the others: at the highest dose re-replication activation, most hits filed as activators; 340,000 tested, 1.8% active; AID 624297, 2012; note: potency is the fitted concentration of half-maximal effect; % of control where 0% means no effect; nearly all actives have a fitted effect of over 55% in size
#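 Compounds, transferred as 23 nL by pin tool, were incubated with cells for 48 hr; DNA content per nucleus was then quantified by Hoechst staining and fluorescence plate imaging.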
# Giardia killer – Small Molecules that selectively kill Giardia lamblia: qHTS; Giardia lamblia trophozoite viability; activity change, % at 7.66 µM, hits read low; 340,000 tested, 0.15% active; in the data active = activity change below about -80%; inconclusive = between about -30% and that limit;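 note: parasites exposed to compound for two days anaerobically before the ATP read; % is set by controls: 0 for no effect and ±100 for the full control effect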
#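 Giardia lamblia trophozoites (100 cells/well) were incubated with compounds for 48 h at 37 deg C under anaerobic conditions. Viability was read as ATP content by one-step luminescence after 15-30 min at room temperature.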
# Gal4-VP16 FLuc – VP16 counterscreen qHTS for inhibitors of ROR gamma transcriptional activity. Drosophila S2 Gal4-VP16 UAS-luciferase, luminescence, 20 h. 310,000 tested, 3.5% active. AID 2546, 2010. Potency, µM (doses to about 53.6 µM), inactives show top-dose activity, negative = inhibition, most hits filed as inhibitors;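 note: Gal4-VP16 expression switched on by copper sulfate through the metallothionein promoter; potency is the fitted concentration of half-maximal effect; % is set by controls: 0 for no effect and ±100 for the full control effect; nearly all actives have a fitted effect of over 50% in size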
# Chronic BCR inh – qHTS Assay to Find Inhibitors of Chronic Active B-Cell Receptor Signaling; ABC-DLBCL IkBa-CBG/CBR reporter, luminescence ratio, 4 h; Potency, µM (series often up to 46.1 µM), for the others: at the highest dose activity change, negative = inhibition, usual class: inhibitors; 340,000 tested, 0.05% active; active = well fitted inhibition curve with a large enough effect in the signal ratio, with a control signal flat, not every such curve was filed as active; inconclusive = small, poorly fitted or top-dose-only effect, or effect the other way, or a change in a side signal; the % refers to the signal ratio;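 note: potency is the fitted concentration of half-maximal effect; plate controls were basal doxycycline-induced cells for no effect and cells given 10 µM MG132 for full effect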
#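 Concentration-response series (up to 46 uM) were applied to TMD8 dual-reporter cells for 4 h at 37C with doxycycline. Green/red ratio, after filter-overlap correction, defined %Activity; red signal alone was normalised to basal cells and zero luminescence.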
# MCF10A rereplic – A quantitative high throughput screen for small molecules that induce DNA re-replication in MCF 10a normal breast cells; MCF 10A DNA re-replication, Hoechst nuclear intensity, 48 h; Potency, µM (series often up to 46.1 µM), inactives show at the top dose activity, positive = re-replication, usual class: activators; 350,000 tested, 2.9% active; note: potency is the fitted concentration of half-maximal effect; % of control where 0% means no effect; nearly all actives have a fitted effect of over 50% in size
# RORg inh – qHTS for inhibitors of ROR gamma transcriptional activity; Nuclear receptor ROR-gamma (Mus musculus), P51450; Drosophila S2 Gal4-RORgamma UAS-luciferase reporter, 20 h; Potency, µM (highest dose often 53.6 µM), for inactives: at the top dose activity change, negative = inhibition, most hits filed as inhibitors; 310,000 tested, 5.4% active; note: potency is the fitted concentration of half-maximal effect; % is set by controls: 0 for no effect and ±100 for the full control effect; nearly all actives have a fitted effect of over 60% in size
# Target sequence (P51450 whole entry, looked up, the tested form may be a part): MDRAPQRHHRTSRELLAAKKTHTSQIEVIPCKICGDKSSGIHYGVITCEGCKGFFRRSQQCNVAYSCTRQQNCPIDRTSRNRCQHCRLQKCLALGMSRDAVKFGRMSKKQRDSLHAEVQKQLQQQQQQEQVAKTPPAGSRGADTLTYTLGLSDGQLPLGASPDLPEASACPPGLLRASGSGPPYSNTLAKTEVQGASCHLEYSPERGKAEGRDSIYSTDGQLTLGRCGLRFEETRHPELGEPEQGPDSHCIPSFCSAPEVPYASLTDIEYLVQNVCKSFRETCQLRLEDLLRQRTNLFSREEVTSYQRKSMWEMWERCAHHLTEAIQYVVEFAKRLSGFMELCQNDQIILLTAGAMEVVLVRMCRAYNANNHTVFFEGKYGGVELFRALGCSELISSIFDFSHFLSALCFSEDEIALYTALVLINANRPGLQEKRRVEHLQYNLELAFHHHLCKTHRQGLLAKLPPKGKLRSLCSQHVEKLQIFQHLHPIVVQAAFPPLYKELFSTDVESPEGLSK
#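 Compounds are pin-transferred onto Drosophila Schneider cells expressing a copper-inducible Gal4–ROR gamma transactivation domain fusion. After 1 hr, copper sulfate is added to 700 uM final; luciferase is read 20 hr later.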
# Starred values were filed as active, the others as inactive; ? = inconclusive; . = not tested or not shown; [ ] = another dose, or the depositor's remark. An excerpt weighted towards active compounds, which were near 8.3% of everything screened. Unless noted, calls come from the whole dose curve; as a rule, active = well fitted curve in the direction sought with a large enough effect; inconclusive = small, poorly fitted or top-dose-only effect, or another doubt; inactive = no such curve, though single readings can be large; an effect the other way counts as inactive or inconclusive.
SMILES,SW480 rereplic,Giardia killer,Gal4-VP16 FLuc,Chronic BCR inh,MCF10A rereplic,RORg inh
COc1cccc(C(=O)Nc2nnc(C(C)C)s2)c1,-13%,4,?,?,14%,8.9µM*
O=C(NCC1CCCO1)c1cc(-c2ccccc2F)no1 (stereo not drawn),-10%,13,-8%,?,-14%,9%
COc1ccc(CCn2c(N)c(C(=O)NCc3ccco3)c3nc4ccccc4nc32)cc1,?,3,?,?,?,?
CCOC(=O)C1(CCC(C)C)CC(CSc2nc3ccccc3[nH]2)OC1=O (stereo not drawn),14%,-6,?,-18%,6.5µM*,0%
CC(=O)C1=C(C)NC(SCC(=O)c2cc(Cl)ccc2Cl)=C(C#N)C1c1ccco1 (stereo not drawn),?,6,3.5µM*,?,?,6.3µM*
COc1ccc(C(=O)OCC(=O)NCC2CCCCC2)c(OC)c1,-25%,23,.,2%,-17%,.
OCCCNC(=S)Nc1ccc2nc(-c3ccccn3)c(-c3ccccn3)nc2c1,9%,2,1%,-5%,-9%,40%
O=C(NCC1CCCO1)c1nn2c(C(F)(F)F)cc(-c3cc(Br)cs3)nc2c1Br (stereo not drawn),5.8µM*,-10,-2%,7%,15µM*,-4%
CCCc1ccc(-c2cc(C(=O)N3CCN(c4ccccn4)CC3)c3ccccc3n2)cc1,?,?,14µM*,2%,?,11µM*
CCOC(=O)c1sc(NC(=O)CCc2ccccc2)nc1C,5.8µM*,25,1%,?,20%,-17%
COC(=O)C=CC(=NNc1ccccc1)c1ccccc1,?,-8,.,.,18µM*,.
COc1ccc(CCN2C(=O)NC(NS(=O)(=O)c3ccc(NC(C)=O)cc3)(C(F)(F)F)C2=O)cc1OC (stereo not drawn),-2%,-1,-2%,1%,3%,5%
Cc1ccccc1NC(=S)NC(=O)c1cc(-c2ccccc2)nc2ccccc12,-16%,13,4µM*,?,1%[9.22 µM],1.8µM*
CCNC(=S)NNC(=O)CCc1nc2cc(Cl)ccc2n(Cc2ccccc2)c1=O,8%,17,-10%,-1%,-2%,6.3µM*
O=C(Cc1cccc(NC(=O)C2CCN(C(=O)CCc3ccccc3)CC2)c1)Nc1cccc(C(=O)N2CCCC2)c1,-13%,-26,.,1%,-10%,.
S=C(S)OC1CC2CC1C1CCCC21 (stereo not drawn),?,-8,.,.,?,.
O=C(O)CNC(=S)N(Cc1cccs1)C1CCCCC1,-9%,-2,-9%,-3%,-3%,-1%
COCCCN1CN(Cc2ccccc2)CNC1=S,-3%,22,?,2%,-3%,11µM*
CCC(=O)Nc1ccc2oc(-c3cccc(C)c3)nc2c1,6%,?,2.2µM*,?,-2%[9.22 µM],0.79µM*
COc1ccc(-c2csc(NC(C)c3nc4cc(Cl)c(N5CCCCC5)cc4n3CCCO)n2)cc1 (stereo not drawn),0.15µM*,3,.,.,?,.
CCCCn1c(N)c(N(CCOC)C(=O)c2cc(-c3ccc(OC)cc3)nc3ccccc23)c(=O)[nH]c1=O,-1%,11,.,-3%,-4%,.
Cc1ccc(-c2csc3ncn(CC(=O)O)c(=O)c23)cc1C,?,3,1%,0%,0%,-2%
Cc1ccc(Nc2nc3ccccc3c(=O)s2)cc1C,-82%,2,3.5µM*,0%,-6%,2.8µM*
COC(=O)c1cc(C(=O)OCC(=O)NNC(=O)c2cccs2)cc([N+](=O)[O-])c1,2.9µM*,-13,.,1%,-10%,.
O=c1c(/C=C(\O)c2ccc(F)cc2)nc2ccccc2n1-c1ccccc1,20%,-4,3%,?,6%,-2%
SMILES,SW480 rereplic,Giardia killer,Gal4-VP16 FLuc,Chronic BCR inh,MCF10A rereplic,RORg inh
CC(C)(C)OC(=O)N(Cc1ccccc1)Cc1ccc(OCc2cccc(NC(=O)C3CC3)c2)cc1,?,-1,.,.,?,.
Cn1c(N2CCN(C(c3ccccc3)c3ccccc3)CC2)nc2ccccc21,?,6,13µM*,10%,23µM*,11µM*
O=C(OCCCCN1C(=O)c2ccccc2C1=O)c1n[nH]c2ccccc12,2%,1,32µM*,?,-189%[0.0737 µM],-110%
Cc1ccc2c(CN(C)Cc3cccc(Cl)c3)cc(=O)oc2c1C,3%,-9,-4%,15%,21µM*,30%
COc1ccc(C(CNC(=O)Cc2cc(OC)c(OC)c(OC)c2)N2CCCC2)cc1 (stereo not drawn),1%,-3,-8%,3%,-2%,-5%
NNc1ccc(Cc2ccc(Cl)cc2Cl)nn1,?,-9,?,?,-1%,3.5µM*
COCCN(Cc1nc(C(c2ccccc2)c2ccccc2)no1)C(C)C,-1%,9,-8%,6%,1%,-1%
Cn1nnnc1Sc1ncnc2scc(-c3ccccc3)c12,16µM*,8,3%,?,?,?
CCCc1nnc(NC(=O)c2cc3ccccc3oc2=O)s1,?,17,11%,?,-8%,-1%
CC(=O)Nc1ccc(S(=O)(=O)N(C)CC(=O)OC(C)C(=O)N(C)Cc2ccccc2)cc1 (stereo not drawn),-2%,-17,3%,-1%,-5%,4%
C=CCC1C=CC(Oc2ccc(F)cc2C)C(CO)O1 (stereo not drawn),.,.,27%[10 µM],.,.,23%[10 µM]
COc1cc(C(=O)N2CCCCCCC2)cc(OC)c1OC,-7%,.,9%,.,1%,19%
CS(=O)(=O)c1nc(-c2ccc(Br)cc2)cc(-c2ccccc2)c1C#N,3.7µM*,-7,?,?,5.8µM*,3.2µM*
CCc1ccc2c(c1)[C@H]1OCC[C@H]1[C@@H](c1cccs1)N2,5.2µM*,-9,-2%,?,5.8µM*,?
COc1ccc(C(=O)Nc2cccc(C(C)=O)c2)cc1S(=O)(=O)N1CCOCC1,-5%,-3,3%,-7%,2%,1%
COc1ccccc1NC(=S)NNC(=O)c1nn(C)c(C)c1Cl,16%,1,17%,?,-3%,19%
CCCCCCNC(=O)N[C@H](C(=O)NCCC[C@H]1CN2C(=NC[C@H]2C)N1CCC(c1ccccc1)c1ccccc1)C(C)O (stereo partly drawn),.,.,?,18µM*,.,-4%
COc1cccc(OCCn2cccc2/C=C2/C(=N)N3OC(C)=CC3=NC2=O)c1,-1%,-3,-4%,1%,-3%,-1%
Cc1ccccc1NC(=S)NCc1ccc2c(c1)cc(C)n2C,16µM*,9,11µM*,?,?,6.3µM*
